Screens: PubChem BioAssay, several laboratories
NR3A LBD binder – modulates the human NR3A ligand-binding domain | NR3A LBD differential scanning fluorimetry, Tm shift; 0% = protein alone, 100% = glycine-bound protein | Tm shift relative to glycine control, % at 25 µM | hit rate 2.5% among 340,000;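 active means melting temperature shift of at least 10% of the positive control shift, at one fixed dose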
NadD block – NadD (S. aureus) enzyme inhibition | purified NadD enzyme, colorimetric absorbance read-out | inhibition, % at 20 µM | hit rate 0.78% among 360,000; in the data active means inhibition above about 26%
SKN-1 block – inhibitors of C. elegans SKN-1 | C. elegans VP596 Pgst-4::GFP/RFP ratio, acrylamide-induced, 24 h | inhibition, % at 21.8 µM | hit rate 0.49% among 360,000;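 active means interference check ratio from 0.5 to 1.5 plus GFP to RFP signal ratio inhibition reaching or exceeding a fixed threshold, cut at about 30% in these data, passing the limit was not always enough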
Vif imaging – inhibitors of HIV Vif | HEK293T cells, Vif self-association by quenched fluorescence, imaging, 24 h | inhibition, % at 7.49 µM | hit rate 0.35% among 340,000; in the data active means inhibition above about 50%, passing the limit was not always enough; inconclusive means no clear call, values can overlap the other calls; inactive means below about 31%
esBAF inh – blocks esBAF chromatin remodeling in mouse ES cells. reporter increase, % at 12.5 µM. Bmi1-luciferase knock-in reporter, 24 h; 100% = twice the neutral-well signal. hit rate 2% among 350,000. AID 602393; in the data active means activation above about 40%; inconclusive means no clear call, values can overlap the other calls;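 further: 0% = median of the plate's neutral control wells and 100% = double that signal; a rise in the Bmi1 reporter signal indicates esBAF inhibition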
SMARCA2 activ – SMARCA2 function activation, primary screen | MG213 cells, MMTV-luciferase reporter, dexamethasone, overnight | activation, % at 9.1 µM | hit rate 1% among 370,000 | AID 652017; in the data active means activation above about 7.8%;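 further: 0% = vehicle wells and 100% = reference activator wells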
* = called active by the depositor; ? = inconclusive; . = not tested or not shown. Sampled rows, rich in hits. Any-hit rate of the full collection: about 5.2%.

SMILES	NR3A LBD binder	NadD block	SKN-1 block	Vif imaging	esBAF inh	SMARCA2 activ
C[C@H](CO)N1C[C@H](C)[C@@H](CN(C)C(=O)Nc2ccc(F)cc2)OCCCC[C@H](C)Oc2ccc(NC(=O)C3CCCCC3)cc2C1=O	.	.	.	.	5	.
Cc1ccc2nc(-c3ccco3)c(Cc3ccccc3C(F)(F)F)n2c1	.	.	.	.	.	-2
CO[C@@H]1CN(C)C(=O)c2cc(NC(=O)CC(F)(F)F)ccc2OC[C@@H](C)N(C(=O)C2CCOCC2)C[C@H]1C	.	.	.	.	-2	.
O=[N+]([O-])c1ccccc1OCCOc1ccccc1[N+](=O)[O-]	1	-1	-3	3	.	0
COc1ccc(/C(C)=N/NC(=S)NCCc2ccccc2)c(O)c1	23*	5	2	-4	-4	-1
CCOC(=O)c1sc(Nc2nc3c(OC)cccc3s2)cc1C	22*	0	-6	-18	.	-1
NS(=O)(=O)c1ccc(NC(=O)c2ccc(CNS(=O)(=O)c3cc(C(F)(F)F)ccc3Cl)cc2)cc1	30*	-5	-4	-3	-1	-2
COC(=O)c1c(NC(=O)c2ccco2)sc2c1CCC2	0	-2	40*	-14	5	0
COc1ccc(NC(=O)Nc2ccc3c(c2)C(=O)N([C@H](C)CO)C[C@H](C)[C@H](CN(C)C(=O)CCCN(C)C)OCCCC[C@@H](C)O3)cc1	.	.	.	.	-3	.
Cc1ccc(-c2c(C)nn3c(N4CCOCC4)cc(C)nc23)cc1	0	-5	35*	-10	-2	3
C[C@H](CO)N1C[C@H](C)[C@@H](CN(C)C(=O)CN(C)C)Oc2ncc(C#CCC3CCCC3)cc2C1=O	.	.	.	.	-4	.
COc1ccc(C2=CSC(/N=C/c3ccc(F)cc3)=NN2)cc1	21*	5	14	3	11	-2
Cc1ccc(NC(=O)C(=O)NCCc2c[nH]c3ccccc23)cc1C	-1	-7	3	7	.	-3
CCOc1ccc(/C=N/NC(=O)c2nnn(-c3nonc3N)c2CN2CCC(C)CC2)cc1	11*	5	-1	-2	-4	1
COc1ccc(-c2csc(NC(=O)c3ccc(N4C(=O)CCC4=O)cc3)n2)cc1	1	6	2	26	11	-4
O=C(/C=C/c1c(Cl)cccc1Cl)Nc1ccncc1	27*	3	29	-2	44*	0
CCNC(=O)C[C@H]1CC[C@@H]2[C@H](COC[C@H](O)CN2C(=O)Nc2ccc3c(c2)OCO3)O1	.	.	.	.	45*	.
C[C@H](CO)N1C[C@H](C)[C@@H](CN(C)CC2CCCCC2)Oc2c(NC(=O)Nc3ccc(C(F)(F)F)cc3)cccc2C1=O	.	.	.	.	12	.
C[C@H](O)C#Cc1cnc2c(c1)C(=O)N([C@H](C)CO)C[C@@H](C)[C@H](CN(C)Cc1cccc(C(=O)O)c1)O2	.	.	.	.	6	.
O=C(Nc1ccccc1F)C1CCCC1	2	-7	41*	-15	.	-2
Fc1ccc(-c2csc(Nc3ccccn3)n2)cc1	-3	1	75*	-4	32	0
C[C@@H]1CN([C@@H](C)CO)C(=O)c2cc(NC(=O)NC3CCCCC3)ccc2O[C@H]1CN(C)Cc1ccc(C(=O)O)cc1	.	.	.	.	-3	.
NS(=O)(=O)c1ccc(NC(=O)/C=C/c2ccc(S(=O)(=O)NCc3ccco3)cc2)cc1	38*	2	6	-3	-8	-2
O=C(Nc1nccs1)c1ccc(-c2cccc([N+](=O)[O-])c2)o1	3	11	5	3	67*	3
CC(=O)N=C1SC2CS(=O)(=O)CC2N1c1ccccc1Cl (stereo not given)	3	-1	23	11	-11	-1
SMILES	NR3A LBD binder	NadD block	SKN-1 block	Vif imaging	esBAF inh	SMARCA2 activ
CCOc1ccc(NC(=S)N(CCOC)C2CCN(C(C)C)CC2)cc1	10*	-1	18	1	-5	0
CCN1/C(=C/C=C/c2oc3ccc(-c4ccccc4)cc3[n+]2CC)Oc2ccc(-c3ccccc3)cc21	60*	44*	55	147*	-85	-12
Nc1[nH]c(C(=O)c2ccccc2)c(-c2ccc(Br)cc2)c1C(=O)NCCc1c[nH]c2ccccc12	.	27	0	.	.	1
C[C@@H]1CCCCO[C@H](CN(C)S(=O)(=O)c2ccccc2)[C@H](C)CN([C@@H](C)CO)C(=O)c2cc(NS(=O)(=O)c3cn(C)cn3)ccc2O1	.	.	.	.	6	.
Cc1cc(N/C=C/C(=O)c2ccccc2)ccc1Br	3	3	18	-10	-9	7
Cc1ccccc1-c1cnc2c(c1)C(=O)N([C@@H](C)CO)C[C@@H](C)[C@H](CN(C)Cc1ccncc1)O2	.	.	.	.	5	.
COc1ccccc1C(=O)N1C[C@H]2[C@@H](c3ccccc31)[C@H](CO)N2C(=O)C1CCCC1	.	.	.	.	-5	.
N=C1/C(=C\c2ccc(-c3cccc(C(=O)O)c3)o2)C(=O)N=C2SC=C(c3ccccc3)N12	3	49*	6	-3	15	2
Cc1cccc(C(=O)Nc2ccc(S(=O)(=O)Nc3nc(C)cc(C)n3)cc2)c1	13*	-1	3	-2	-4	-3
C[C@H]1CN([C@@H](C)CO)C(=O)c2cccc(NS(=O)(=O)c3cn(C)cn3)c2O[C@@H]1CN(C)S(=O)(=O)c1ccc(Cl)cc1	.	.	.	.	3	.
C[C@@H]1CCCCO[C@H](CN(C)C(=O)c2ccncc2)[C@H](C)CN([C@H](C)CO)C(=O)c2cc(NC(=O)C3CCCCC3)ccc2O1	.	.	.	.	1	.
CCCc1cc(C(=O)Nc2ccc(CC)cc2)no1	0	-9	-1	-3	77*	3
Oc1ccccc1-c1cc(C(F)(F)C(F)F)nc(-c2ccccc2)n1	14*	6	-10	-2	-7	3
Cc1noc(C)c1NC(=O)Nc1ccc2c(c1)C(=O)N([C@@H](C)CO)C[C@@H](C)[C@@H](CN(C)S(=O)(=O)c1ccc(F)cc1)OCCCC[C@@H](C)O2	.	.	.	.	-2	.
O=C(Nc1ccncc1)c1cccc2ccccc12	1	1	-14	6	24	-3
Fc1cccc2sc(Nc3nc4ccccc4s3)nc12	28*	4	19	-6	?	0
C=CCOc1ccc(/C(O)=C2/C(=O)C(=O)N(CCCn3ccnc3)C2c2ccco2)cc1 (stereo not given)	0	2	2	16	6	-2
COc1ccc(CN(C)C[C@@H]2Oc3ccc(NS(=O)(=O)c4ccc(C)cc4)cc3C(=O)N([C@H](C)CO)C[C@@H]2C)cc1	.	.	.	.	0	.
O=C(C1CCCCC1)N1CC[C@@H]2[C@@H](CO)Nc3ccc(Br)cc3[C@@H]21	.	.	.	.	1	.
Cc1nc(N2CCC(C)CC2)c2c(C)c(C(=O)Nc3cccc(C(F)(F)F)c3)sc2n1	12*	14	-1	-2	.	1
CC1(C)CC(=O)c2cc(C(=O)O)c(=O)n(-c3ccccc3)c2C1	0	11	-2	-12	-7	2
Cc1noc(C)c1S(=O)(=O)Nc1ccc2c(c1)C(=O)N([C@H](C)CO)C[C@@H](C)[C@H](CN(C)C)OCCCC[C@@H](C)O2	.	.	.	.	0	.
